A selection: hits, their analogues and other compounds. The true share with any hit is near 7.5%.
NPC1 prom act: NPC1 promoter activation; Potency, µM (doses to about 9.22 µM), for inactives: at the highest dose activation, most hits filed as activators; Huh7 NPC1 promoter luciferase reporter, 24 h; 2.4% of 320,000 active; AID 485313; further: % of control where 0% means no effect; nearly all actives have a fitted effect of over 60% in size
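NPC1 promoter–luciferase Huh7 cells; 24 h compound; luminescence.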
SMN2 splice up: increases expression of the SMN2 splice variant | HEK293 SMN2-luciferase splicing reporter, luminescence, 30-36 h | Potency, µM (top dose mostly 46.1 µM), for the others: top-dose activity change, positive = activation, actives largely listed as activators | 2.8% of 210,000 active | AID 1458; further: % of control where 0% means no effect; nearly all actives have a fitted effect of over 55% in size
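qHTS luciferase splicing reporter: luminescence rises when SMN2 exon 7 is included in transfected HEK293 cells. Compound exposure lasted 30-36 h at 37C, with 4.5 mM final sodium butyrate as control, followed by a ONE-Glo read.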
Rab9 promoter act: activates the Rab9 promoter; 2.8% of 320,000 active; Huh7 Rab9 promoter-luciferase reporter, luminescence, 24 h; Potency, µM (highest dose often 9.22 µM), inactives show at the highest dose activation, negative = inhibition, usual class: activators; further: % of control where 0% means no effect; nearly all actives have a fitted effect of over 60% in size
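Promoter activation is measured as luciferase luminescence in Huh7 cells stably transfected with a Rab9 promoter–luciferase construct, following 24 h compound exposure at 37 °C and 10 min reagent incubation at ambient temperature.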
FLuc counter: counter-screen for miR-21 project: firefly luciferase inhibitors or activators | AID 588342 | 6.9% of 360,000 active | purified FLuc, Km substrates, luminescence inhibition | Potency, µM (top dose mostly 57.5 µM), without a hit: at the highest dose activity change, negative = inhibition, most hits filed as inhibitors;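 further: plate controls were vehicle for no effect and reference inhibitor for full effect; nearly all actives have a fitted effect of over 55% in size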
Target sequence (P08659 whole entry, looked up): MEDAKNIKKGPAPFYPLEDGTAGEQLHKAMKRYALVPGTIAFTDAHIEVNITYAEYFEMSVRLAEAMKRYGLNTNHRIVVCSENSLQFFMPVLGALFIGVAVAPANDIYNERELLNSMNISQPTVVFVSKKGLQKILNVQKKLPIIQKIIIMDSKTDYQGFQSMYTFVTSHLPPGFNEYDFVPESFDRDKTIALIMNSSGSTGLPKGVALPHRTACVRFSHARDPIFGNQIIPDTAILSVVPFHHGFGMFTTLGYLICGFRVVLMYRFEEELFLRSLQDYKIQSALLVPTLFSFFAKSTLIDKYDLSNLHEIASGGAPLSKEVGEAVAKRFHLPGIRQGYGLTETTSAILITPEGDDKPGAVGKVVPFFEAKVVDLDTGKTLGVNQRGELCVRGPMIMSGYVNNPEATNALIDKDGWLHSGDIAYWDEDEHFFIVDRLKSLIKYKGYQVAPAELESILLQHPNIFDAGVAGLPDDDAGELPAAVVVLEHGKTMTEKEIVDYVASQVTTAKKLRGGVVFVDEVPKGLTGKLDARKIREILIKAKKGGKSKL
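Purified P. pyralis luciferase, 10 nM final, with Km-level 10 uM D-luciferin and 10 uM ATP in 50 mM Tris acetate pH 7.5, 10 mM Mg acetate, 0.01% Tween-20, 0.05% BSA; 6-point qHTS titration about 60 µM downward; luminescence read.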
ELG1 genotoxic: inducers of genotoxicity in HEK293T ELG1-luciferase cells. HEK293T ELG1-luciferase reporter, luminescence, 16 h. Potency, µM (series often up to 46 µM), inactives show at the highest dose activity change, positive = activation, most hits filed as activators. 1.3% of 330,000 active; further: % of control where 0% means no effect; nearly all actives have a fitted effect of over 60% in size
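HEK293T cells expressing luciferase-tagged ELG1 were treated with compound or DMSO for 16 hr at 37°C. Luciferase activity was then read after 30 min with ONE-Glo at room temperature; rising signal flags genetic stress.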
KinaseGlo FLuc: blocks Kinase-Glo luciferase, a counter-screen artifact. Q27757. Kinase-Glo luciferase, ATP luminescence, 8 min. Potency, µM (titrated, usually from 38.3 µM), for inactives: at the highest dose activity change, negative = inhibition, usual class: inhibitors. 0.28% of 200,000 active; further: on the % scale 0 is the no-effect control and ±100 the full control effect; nearly all actives have a fitted effect of over 60% in size
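Luminescence was the read-out, taken after 8-minute incubation at ambient temperature. Luciferase turned over luciferin with 10 uM ATP in imidazole pH 7.2 buffer containing KCl, MgCl2, Tween 20 and BSA.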
* marks the source's active call; other numbers are inactive results; ? = inconclusive; · = no result given; [ ] = remark or other dose. The call rests on the fitted dose curve; in most records, active means well fitted curve in the direction sought with a large enough effect; inconclusive means small, poorly fitted or top-dose-only effect, or another doubt; inactive means no such curve, though single readings can be large; an effect the other way counts as inactive or inconclusive. Potency means the concentration at half of the fitted maximal effect.

SMILES	NPC1 prom act	SMN2 splice up	Rab9 promoter act	FLuc counter	ELG1 genotoxic	KinaseGlo FLuc
COc1ccc(S(=O)(=O)N(Cc2nc(-c3cccc(C)c3)no2)C2CCCCC2)cc1	·	-17%	·	-2%	·	·
Cc1ccccc1-c1noc(N)c1C#N	7%	-6%	1%	-1%	4%	-1%
N/C(=N\OC(=O)CCc1ccccc1)c1ccc(Br)cc1	-4%	6%	1%	?	14%	-3%
CC1CCc2c(C(=O)Nc3nccs3)csc2C1 (stereo not drawn)	?	?	?	4.8µM*	?	2%
CCC(=O)Nc1ccc(CC)cc1-c1nc2ccccc2n(CC(=O)Nc2cccc(Cl)c2)c1=O	·	·	·	3%	·	·
C(=N\Nc1ccccn1)/c1ccc(N2CCOCC2)cc1	3.2µM*	13µM*	2.8µM*	6µM*	?	-20%
CN(C)S(=O)(=O)c1ccc(C(=O)NCCSc2ccc(Br)cc2)cc1	2%	-27%	-9%	0%	-4%	-2%
O=C(/C=C/c1cc(Br)ccc1O)c1ccco1	-1%	·	-1%	?	21%	·
O=C(Nc1nccs1)c1cc2c(s1)CCCCC2	1µM*	-66%	0.79µM*	0.085µM*	·	7.1µM*
CC(=O)N1CCc2c(sc3c2c(=O)n(-c2ccccc2Cl)c(=O)n3C)C1	·	·	·	-3%	·	·
O=C(COC(=O)c1ccc(Cl)nc1)c1ccc2c(c1)OCCO2	4µM*	-3%	1.6µM*	0.76µM*	?	0%
COc1cc(C2NC(=O)C(C#N)=C(S)N2c2ccc(C)cc2)ccc1OC(C)C (stereo not drawn)	1%	-31%	0%	15µM*	?	2%
Cc1ccccc1CCNC(=O)c1cc2cc(S(=O)(=O)N3CCCCC3)ccc2n1C	·	·	·	-5%	·	·
COc1ccccc1S(=O)(=O)Cc1ccc(C(=O)NCc2ccc(Cl)cc2)o1	·	-26%	·	3%	·	·
O=C(OCc1c(-c2ccccc2)ncc2ccccc12)N1CCOCC1	-2%	·	-4%	2.7µM*	5%	·
Clc1nccnc1N/N=C/c1ccc(Br)cc1	2µM*	·	2µM*	9.5µM*	?	·
CCOc1ccc2nc(NC(=O)CN3CCN(C)CC3)sc2c1	6%	23%	10%	?	14%	-3%
COc1ccccc1NC(=O)C(C)Sc1nnc2ccc3ccccc3n12 (stereo not drawn)	·	·	·	0%	·	·
COc1ccc2c(c1OC)C(=O)N1c3ccccc3COC21 (stereo not drawn)	3.5µM*	14µM*	1.8µM*	3.4µM*	?	-10%
O=C(NCC(c1ccccc1)c1ccccc1)c1nn(-c2ccccc2F)nc1CO	·	-65%	·	-3%	·	·
COc1ccc2cc(C(=O)N(C)CC(=O)Nc3ccccc3Br)ccc2c1	11%	·	26%	21µM*	1%	·
COc1ncnc2c1oc1ccccc12	-2%	·	-4%	12µM*	?	-12%
COc1cccc(Nc2cc(-c3ccccc3)nc(C)n2)c1	·	·	·	27µM*	·	·
COc1cccc(CNC(=O)CCC2CCCN(C(=O)c3ccoc3)C2)c1 (stereo not drawn)	3%	·	2%	3%	1%	-1%
C=CCOc1ccc(C=Nc2ccc(OC)cc2)c(O)c1	0%	·	-11%	8.5µM*	1%	·
SMILES	NPC1 prom act	SMN2 splice up	Rab9 promoter act	FLuc counter	ELG1 genotoxic	KinaseGlo FLuc
C/C(=N/OCO/N=C(/C)c1ccc(F)cc1)c1ccc(F)cc1	0%	8.9µM*	10%	3%	5%	3%
Cc1cccc(OCC(=O)Nc2ccc(-c3nc4cc(C)ccc4o3)c(O)c2)c1	·	26%	·	-13%	·	·
CCOC(=O)Cc1cc(=O)n2[nH]c(-c3ccc(Cl)cc3)cc2n1	3%	19%	0%	13µM*	4%	4%
CCc1ccc(NC(=O)C2CCN(S(=O)(=O)c3cccc(-c4noc(C)n4)c3)CC2)cc1	·	·	·	-13%	·	·
Cc1ccc(NC(=O)Cn2c(C)cc(C)c(C#N)c2=O)cc1	·	·	·	3%	·	·
Clc1c(-c2nnc3n2CCC3)sc2ccccc12	-1%	8%	2%	21µM*	23%	-1%
Cn1c(O)c(N=NC(=O)c2ccco2)c2ccccc21	4µM*	10µM*	2.2µM*	4.8µM*	?	-13%
CC(C)CCNC(=O)C1CC(c2cccc(F)c2)=NO1 (stereo not drawn)	1%	·	-1%	-3%	4%	·
Cc1cc(NC(=O)c2n[nH]c(=O)c3ccccc23)ccc1Br	?	·	5µM*	5%	?	·
Cn1cnnc1SCC(=O)c1cc2ccccc2o1	-1%	6%	-1%	-3%	1%	2%
COC(=O)C1CCN(C(=O)COC(=O)c2oc3ccc(OC)cc3c2C)CC1	1%	·	2%	-6%	-5%	·
Cc1ccc(C)c(N2CCN(C(=O)CCS(=O)(=O)c3cc(Br)cc4c3N(C(=O)C3CC3)CC4)CC2)c1	·	-6%	·	?	·	·
COc1cccc(C(=O)Nc2sc3c(c2C(=O)O)CCCC3)c1	5%	·	12%	21µM*	-1%	·
Cc1nn(CC(=O)NC2CCCCC2)c(=O)c2cc3cc(F)ccc3n12	·	-2%	·	-1%	·	·
Cn1c(=O)c2c(nc(N/N=C\c3ccccc3C(=O)O)n2C)n(C)c1=O	·	-13%[9.22 µM]	·	·	·	-1%[7.66 µM]
Cn1c(O)c(N=NC(=O)c2ccccc2O)c2ccccc21	3.5µM*	·	?	3µM*	7.3µM*	-20%
Cc1ccc(CSc2ccc(-c3ccco3)nn2)cc1	3.5µM*	11µM*	2.8µM*	4.8µM*	?	-14%
O=c1cc(CSc2nnc(Nc3ccccc3)s2)nc2sccn12	7%	?	-5%	-10%	-13%	-4%
COc1ccc(CCNC(=O)c2cn(C)c3ccc(S(=O)(=O)N(C)C)cc3c2=O)cc1OC	·	-2%	·	-9%	·	·
O=[N+]([O-])c1ccccc1/C=N/Nc1nccnc1Cl	?	22%	3.5µM*	27µM*	?	?
COC(=O)C(Cc1ccc(O)cc1)NC(=O)c1ccccc1 (stereo not drawn)	-5%	29%	-3%	19µM*	0%	-16%

Compound activity: PubChem, National Center for Advancing Translational Sciences (NCATS)
